Source: PubChem (National Center for Advancing Translational Sciences (NCATS))
An excerpt weighted towards active compounds, which were near 5.3% of everything screened.
HCV inhibitor = qHTS Assay for Inhibitors of Hepatitis C Virus (HCV); Potency, µM (highest dose often 41.8 µM), hits mostly inhibitors; hit rate 3.4% among 340,000; Huh7.5.1 HCVcc-Cre infection, luciferase reporter, 44 h; active means well fitted inhibition curve with a large enough effect; inconclusive means small, poorly fitted or top-dose-only effect, or another doubt; inactive means no such curve, though single readings can be large or run the other way
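Infectious HCVcc-Cre (~0.5 moi) was added to cells just after compound, with cells seeded 4 h earlier at 1,000 per well. Luciferase activity after 44 h culture reported infection; substrate was incubated 15 min at room temperature before reading.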
Vaccinia Venus = qHTS for Stage-Specific Inhibitors of Vaccinia Orthopoxvirus: Venus Reporter Primary qHTS; Vaccinia virus Venus reporter expression, fluorescence; Potency, µM (top dose mostly 36.5 µM), hits mostly inhibitors; hit rate 0.46% among 330,000; AID 720580, 2013; calls by dose curve; tested in A549 cells; further: nearly all actives have a fitted effect of over 30% in size
FMDV antiviral = High Throughput Screening for Foot and Mouth Disease Virus Antivirals; FMDV antiviral cell-based qHTS; Potency, µM (doses to about 57.9 µM), actives largely listed as inhibitors; hit rate 1.2% among 410,000; calls by dose curve; tested in HEK293T cells; further: read-out not given here; nearly all actives have a fitted effect of over 45% in size
Lassa entry inh = qHTS for Inhibitors of binding or entry into cells for Lassa Virus; Potency, µM (highest dose often 37.9 µM), actives largely listed as inhibitors; Lassa virus pseudotype entry inhibition, cell reporter; hit rate 1.2% among 300,000; calls by dose curve; tested in HEK293 cells; further: nearly all actives have a fitted effect of over 50% in size
Vaccinia mCherry = qHTS for Stage-Specific Inhibitors of Vaccinia Orthopoxvirus: mCherry Reporter Primary qHTS | Vaccinia virus mCherry reporter infection, fluorescence | Potency, µM (series often up to 36.5 µM), most hits filed as inhibitors | hit rate 0.63% among 310,000; calls by dose curve; tested in A549 cells; further: nearly all actives have a fitted effect of over 35% in size
MARV entry inh = qHTS for inhibitors of binding or entry into cells for Marburg Virus | Marburg virus pseudotyped entry inhibition, cell reporter | Potency, µM (series often up to 37.8 µM), most hits filed as inhibitors | hit rate 1.8% among 300,000; calls by dose curve; tested in HEK293 cells
Each line names hits and unclear results; the compound was inactive in the other large screens.

CCNC(=O)c1sc2ncnc(NCCCN3CCOCC3)c2c1C	none (no result: HCV inhibitor, Lassa entry inh, MARV entry inh)
COc1ccc(N2C(=O)CSC23C(=O)N(CC(=O)Nc2ccccc2F)c2ccccc23)cc1 (centres undefined)	FMDV antiviral inconclusive (no result: HCV inhibitor, MARV entry inh)
COc1ccc(/C=N\NC(=O)c2cccc(F)c2)cc1COc1ccccc1	MARV entry inh inconclusive
CN(C)c1cccc(-c2nnc(SCC(=O)NCc3ccco3)n2C)c1	none (no result: HCV inhibitor, FMDV antiviral, Lassa entry inh, MARV entry inh)
CN(Cc1ccccc1)CC(O)COc1ccc(CNCCc2cccnc2)cc1 (centres undefined)	HCV inhibitor inconclusive (no result: Vaccinia Venus, Lassa entry inh, Vaccinia mCherry, MARV entry inh)
CC(C)c1oc(=O)cc2c1[C@@H](O)[C@H]1OC(=O)[C@@]3(C)C[C@@H](O)[C@@H](O)[C@@]2(C)C13 (some centres undefined)	HCV inhibitor inconclusive, Vaccinia Venus 2µM, FMDV antiviral inconclusive, Lassa entry inh 6.5µM, Vaccinia mCherry inconclusive, MARV entry inh 3.3µM
CCC(C)c1ccc(N(C(=O)c2ccco2)C(C(=O)NC2CCCC2)c2cccnc2)cc1 (centres undefined)	HCV inhibitor inconclusive, Lassa entry inh inconclusive, MARV entry inh inconclusive
O=C(C1CCCN(S(=O)(=O)c2ccc(Br)cc2)C1)N1CCN(Cc2ccccc2)CC1 (centres undefined)	HCV inhibitor 11µM, Vaccinia Venus inconclusive, Lassa entry inh inconclusive, Vaccinia mCherry inconclusive, MARV entry inh inconclusive
COc1cccc(C(=O)N/N=C/c2ccc(OC)c(COc3ccccc3C(N)=O)c2)c1	HCV inhibitor inconclusive (no result: Vaccinia Venus, Lassa entry inh, Vaccinia mCherry, MARV entry inh)
Cc1ccccc1Cn1c(=O)n(CCc2ccccc2)c(=O)c2c(C)c(C)sc21	none (no result: HCV inhibitor)
Clc1ccccc1N1CCN(Cc2c[nH]c3ccccc23)CC1	MARV entry inh inconclusive
CC(=O)Nc1ccc(-c2ccnc3c2CC(C(=O)NCc2ccco2)O3)cc1 (centres undefined)	Vaccinia Venus inconclusive, Vaccinia mCherry inconclusive (no result: HCV inhibitor, Lassa entry inh, MARV entry inh)
C=CCCCC=C(C)[C@H](OCc1ccc(OC)cc1)[C@H](CCC=C(C)C(N)=O)OC	none (no result: HCV inhibitor, Vaccinia Venus, FMDV antiviral, Lassa entry inh, Vaccinia mCherry)
CCN(C[C@H]1N[C@@](CC)(C(=O)OC)[C@H]2C(=O)N(Cc3ccccc3)C(=O)[C@@H]12)S(=O)(=O)c1ccc(C(C)(C)C)cc1	none (no result: Lassa entry inh, MARV entry inh)
CCc1nn(C(C)C(=O)NC(C)CCc2ccco2)c(=O)c2cc3occc3n12 (centres undefined)	HCV inhibitor 10µM (no result: Vaccinia mCherry)
COc1ccc(NCc2nnc(SCc3ccc(Cl)cc3)n2-c2ccccc2)cc1	HCV inhibitor 8.9µM, FMDV antiviral inconclusive, Lassa entry inh inconclusive, MARV entry inh inconclusive
Cc1nc(N2CCN(C)CC2)c2c3c(sc2n1)CCCC3	none (no result: Vaccinia Venus, Lassa entry inh, Vaccinia mCherry, MARV entry inh)
CCc1ccc(N(C(=O)c2ccco2)C(C(=O)NC2CCCC2)c2cccnc2)cc1 (centres undefined)	Lassa entry inh 1µM, MARV entry inh inconclusive
O=C(c1cc(-c2ccco2)on1)N1CCN(C(c2ccccc2)c2ccccc2)CC1	HCV inhibitor 2.5µM, FMDV antiviral inconclusive, MARV entry inh inconclusive (no result: Vaccinia Venus, Vaccinia mCherry)
O=C(NCc1ccccc1)C1c2ccccc2OCC(=O)N1CC(F)(F)F (centres undefined)	FMDV antiviral inconclusive (no result: HCV inhibitor, Lassa entry inh, MARV entry inh)
CC(=O)NC(CC(=O)Nc1nc(-c2ccc(N(C)S(C)(=O)=O)cc2)cs1)c1ccccc1 (centres undefined)	HCV inhibitor 11µM, Lassa entry inh inconclusive, Vaccinia mCherry inconclusive, MARV entry inh inconclusive
O=C(Nc1ccc(OCCO)cc1)c1csc([C@@H]2O[C@H](CO)[C@H](O)[C@H](O)[C@H]2O)n1	none (no result: HCV inhibitor, Lassa entry inh, MARV entry inh)
CCC(/C=C1\Sc2ccc(OC)cc2N1CCO)=C\c1sc2ccc(OC)cc2[n+]1CCO	HCV inhibitor 5µM, FMDV antiviral 18µM, Lassa entry inh inconclusive, MARV entry inh inconclusive
COc1ccc2nc(-c3ccccc3)nc(SC)c2c1	HCV inhibitor 11µM, Vaccinia Venus inconclusive (no result: Lassa entry inh, MARV entry inh)
Cc1ccc(C)c(Nc2nc(-c3ccncc3)nc3ccccc23)c1	HCV inhibitor 11µM, FMDV antiviral inconclusive (no result: Vaccinia Venus, Lassa entry inh, Vaccinia mCherry, MARV entry inh)
CCCc1nc2c(C)ccc(C)c2c(N)c1CC	HCV inhibitor inconclusive, MARV entry inh 9.2µM (no result: Vaccinia Venus, Vaccinia mCherry)
COc1ccc(C(=O)N/N=C/c2ccc3cccc(OCc4ccccc4)c3n2)cc1	HCV inhibitor 8.9µM, Vaccinia Venus inconclusive, Lassa entry inh inconclusive, Vaccinia mCherry inconclusive, MARV entry inh inconclusive
OCC1(CCOc2ccccc2)CCN(Cc2cn[nH]c2-c2ccc(F)cc2)CC1	MARV entry inh 4µM
C/C(=N\NC(=O)c1cccc(Br)c1)c1ccccn1	HCV inhibitor inconclusive, Vaccinia Venus inconclusive, Lassa entry inh inconclusive, Vaccinia mCherry inconclusive, MARV entry inh 4.5µM
CCOc1ccc(-n2nc3ccc(NC(=O)c4ccc(-c5cccc(Cl)c5)o4)cc3n2)cc1	none (no result: HCV inhibitor, MARV entry inh)
COc1ccccc1N1CCN(C(=S)Nc2ccc3nc(N4CCOCC4)cc(C)c3c2)CC1	HCV inhibitor 3.5µM, FMDV antiviral inconclusive, Lassa entry inh inconclusive, MARV entry inh inconclusive
COc1ccc(Nc2nc(-c3ccncc3)nc3ccccc23)cc1	HCV inhibitor 6.3µM, MARV entry inh 2.8µM
COc1ccc(-c2cc(C(=O)N3CCN(C(c4ccccc4)c4ccccc4)CC3)no2)cc1	HCV inhibitor 10µM, Lassa entry inh inconclusive, MARV entry inh inconclusive (no result: Vaccinia Venus, Vaccinia mCherry)
C/C(=N\NC(=O)C(c1ccccc1)c1ccccc1)c1ccccn1	HCV inhibitor 11µM, Vaccinia Venus inconclusive, FMDV antiviral inconclusive, Lassa entry inh inconclusive, Vaccinia mCherry inconclusive, MARV entry inh inconclusive
OC[C@H]1O[C@@H](n2cnc3c(N[C@H]4C[C@H]5CC[C@@H]4C5)ncnc32)[C@H](O)[C@@H]1O	none (no result: HCV inhibitor, Lassa entry inh, MARV entry inh)
Cc1cc(Sc2nnc(N)s2)c2ccccc2n1	HCV inhibitor inconclusive, FMDV antiviral 14µM (no result: Vaccinia Venus, Lassa entry inh, Vaccinia mCherry, MARV entry inh)
Cc1cc(Sc2nnc(/N=C/N(C)C)s2)c2ccccc2n1	HCV inhibitor inconclusive, FMDV antiviral 14µM (no result: Vaccinia Venus, Lassa entry inh, Vaccinia mCherry, MARV entry inh)
C/C(=N/NC(=O)c1ccccn1)c1ccncc1	MARV entry inh inconclusive
CCCCOc1cccc(C(=O)Nc2cc(NC(=O)c3ccco3)ccc2OC)c1	MARV entry inh inconclusive (no result: HCV inhibitor)
CCc1ccccc1NC(=O)C(=O)NCC(c1cccnc1)N1CCN(c2ccccc2F)CC1 (centres undefined)	FMDV antiviral 40µM (no result: HCV inhibitor, MARV entry inh)
Cc1ccc(C(=O)NCC2CCCN2S(=O)(=O)c2ccc(C)cc2)cc1 (centres undefined)	none
C/C(=N\NC(=O)c1ccncc1)c1cccc(NC(=O)c2ccc(C(C)(C)C)cc2)c1	HCV inhibitor 10µM, Lassa entry inh inconclusive, MARV entry inh inconclusive
O=C(CN1CCN(c2ccc(O)cc2)CC1)Nc1ccccc1C(=O)NCCc1ccccc1	HCV inhibitor 13µM (no result: Vaccinia Venus, Lassa entry inh, Vaccinia mCherry, MARV entry inh)
CC1=NN(C(=S)Nc2ccccc2)C(c2ccccc2)C1 (centres undefined)	none
Cc1cc(C)c2sc(NNC(=O)c3ccc(S(=O)(=O)N4CCc5ccccc5C4)cc3)nc2c1	HCV inhibitor 2.8µM, Vaccinia Venus 7.9µM, FMDV antiviral inconclusive, Lassa entry inh 12µM, Vaccinia mCherry 4.5µM, MARV entry inh inconclusive
